Activity calls are given as the source filed them. The calls were made as follows: active = hit-call score of the fitted dose curve at least 0.9, where 1 is the maximum; inactive = score below 0.9.
Test: APR_HepG2_StressKinase_24hr: Apredica 24-hour HepG2 Assay for Stress Kinase (AID 2282922)
Details: HepG2 stress kinase (phospho-c-Jun) imaging, actives raise or lower the signal
Method: APR_HepG2_24hr is a cell-based, multiplexed-readout assay that uses HepG2, a human liver cell line, with measurements taken at 24 hours after chemical dosing in a 384-well plate.APR_HepG2_StressKinase_24hr is one of 10 assay component(s) measured or calculated from the APR_HepG2_24hr assay. It is designed to make measurements of enzyme activity, a form of enzyme reporter, as detected with fluorescence intensity signals by HCS Fluorescent Imaging technology.Data from the assay component APR_HepG2_StressKinase_24hr was analyzed into 1 assay endpoint. This assay endpoint, APR_HepG2_StressKinase_24hr, was analyzed with bidirectional fitting relative to DMSO as the negative control and baseline of activity. Using a type of enzyme reporter, measures of protein for gain or loss-of-signal activity can be used to understand the signaling at the pathway-level as they relate to the gene . Furthermore, this assay endpoint can be referred to as a primary readout, because this assay has produced multiple assay endpoints where this one serves a signaling function. To generalize the intended target to other relatable targets, this assay endpoint is annotated to the cell cycle intended target family, where the subfamily is stress response.
Cells were treated with dimethyl sulfoxide (DMSO) as a solvent control at a final concentration of 0.5% v/v or with compounds in DMSO with a resulting final DMSO concentration of 0.5% v/v. Compound treatment was done at concentrations of 0.39, 0.78, 1.56, 3.12, 6.24, 12.5, 25, 50, 100, and 200 uM in duplicate on each plate. Cells were treated with compounds for 1, 24, or 72 hr. Carbonyl […] m-chloro-phenylhydrazone (CCCP) and taxol were used as positive controls for mitochondrial function and cytoskeletal stability, respectively; DMSO served as the negative control for this experiment. Cells were fixed by the direct addition of 50 uL formaldehyde in Hank's Balanced Salt Solution (HBSS) to a final concentration of 3.7%. After incubation in the fixation medium for 30 min at room temperature (293-298 K), cells were rinsed twice with HBSS and treated with cell permeabilization buffer (16 uL of 0.5% Triton X-100) for 10 min at room temperature (293-298 K) before labeling. For mitochondrial membrane potential and mitochondrial measurements, pre-fixed cells were incubated with 50 uL of MitoTracker Red CMXRos (Invitrogen) at a concentration of 250 nM for 30 min before fixation. In the remaining cases, post-fixed cells were labeled by incubation with a multiplexed mixture of primary antibodies in HBSS for 60 min at room temperature (293-298 K) to detect immunoreactivity of c-Jun (1:500), phospho-histone H3 (1:100), phospho-histone H2A.x (1:200), p53 (1:400), alpha-tubulin (1:200) and Hoechst 33342 (2 ug/mL). Cells were labeled for multiplexed imaging on two separate plates: a) Hoechst 33342, MitoTracker Red, phospho-histone H3, and alpha-tubulin, and b) Hoechst 33342, phospho-histone H2A.x, and c-Jun. A final rinse with HBSS (50 uL) was performed before analysis. The primary and secondary antibodies for the proteins were phospho-histone H3 (rabbit anti-phospho-histone H3 and FITC-donkey anti-rabbit IgG), phospho-histone H2A.x (mouse anti-phospho-histone H2A.x and FITC-donkey anti-mouse IgG), c-Jun (rabbit anti-phospho-c-Jun and Cy3-donkey anti-rabbit IgG), p53 (sheep anti-p53 and Cy5-donkey anti-sheep IgG), alpha-tubulin (mouse anti-alpha-tubulin and Cy5-donkey anti-mouse IgG). These antibodies are available as the CellCiphr HepG2 assay kit (Millipore).Digital images of each well were captured using a Cellomics ArrayScan VTI (Thermo Scientific Cellomics) (0.8 NA objective, 0.63x optical coupler, and XF-93 filter set) at 20x magnification. The images were acquired using the autofocus feature of the ArrayScan instrument, which entails the following steps. First, the camera focuses on channel 1 (Hoechst 33342), where nuclei are identified. Second, a Z offset of 1 um is used for capturing mitochondria (MitoTracker Red). […]

Which outcome does the source give for `C1N2CN3CN1CN(C2)C3` here?
The outcome was “inactive”.

For `O=C(OC[C@H]1O[C@@H](OC(=O)c2cc(O)c(O)c(OC(=O)c3cc(O)c(O)c(O)c3)c2)[C@H](OC(=O)c2cc(O)c(O)c(OC(=O)c3cc(O)c(O)c(O)c3)c2)[C@@H](OC(=O)c2cc(O)c(O)c(OC(=O)c3cc(O)c(O)c(O)c3)c2)[C@@H]1OC(=O)c1cc(O)c(O)c(OC(=O)c2cc(O)c(O)c(O)c2)c1)c1cc(O)c(O)c(OC(=O)c2cc(O)c(O)c(O)c2)c1`, which outcome is on record?
Its outcome is “inactive”.

Which outcome does the source give for `CNCc1ccc(NC(=O)c2c[nH]c3c2C(=O)CCC3)cc1` here?
Its outcome is “inactive”.

For `O=C(O)c1cccc(N(Cc2cccnc2)c2ccc(OC(F)F)c(OC(F)F)c2)c1`, which outcome is on record?
Its outcome is “inactive”.

For `O=C(NS(=O)(=O)/C=C/c1ccccc1)c1ccc(F)cc1Cl`, which outcome is on record?
The outcome was “inactive”.

For `CN(C)c1ccc(N=NS(=O)(=O)O)cc1`, which outcome is on record?
The outcome was “inactive”.

With `CC(C)=CCC/C(C)=C/CO` as the compound, how does the outcome read?
The outcome was “inactive”.

Which outcome does the source give for `NC(=O)NO` here?
The outcome was “inactive”.

Which outcome does the source give for `CC[C@H]1CC[C@H](NCc2cc3c(cc2OC)[C@H]2C[C@H]2C(=O)N3C)[C@H](c2ccccc2)N1` here?
Its outcome is “inactive”.

For `CCCN(C1CCN(C(=O)C2CCNCC2)CC1)[C@@H]1CCc2ccc(OC)cc2C1`, which outcome is on record?
The outcome was “inactive”.

With `Nc1nc2ncc(CNc3ccc(C(=O)N[C@@H](CCC(=O)O)C(=O)O)cc3)nc2c(=O)[nH]1` as the compound, how does the outcome read?
The outcome was “inactive”.

With `Cc1ccc(C)c(O)c1` as the compound, how does the outcome read?
Its outcome is “inactive”.

With `CCOC(=O)CC(CC(=O)OCC)(OC(C)=O)C(=O)OCC` as the compound, how does the outcome read?
Its outcome is “inactive”.

With `CCc1cc(SCc2sc(-c3ccc(C(F)(F)F)cc3)nc2CN2CCN(c3ccc(OC)cc3)CC2)ccc1OCC(=O)O` as the compound, how does the outcome read?
Its outcome is “inactive”.

With `CCOC(=O)c1ccc(C2CCC(NC[C@H](O)COc3ccc(O)c(NS(C)(=O)=O)c3)CC2)cc1` (stereo not given in full) as the compound, how does the AC50 read?
The AC50 was 28.3 µM (active).

Which outcome does the source give for `CCCCCCCCCCCCCCCO` here?
Its outcome is “inactive”.

With `O=C1CCC(N2C(=O)c3ccccc3C2=O)C(=O)N1` (stereo not given) as the compound, how does the outcome read?
Its outcome is “inactive”.

Which outcome does the source give for `CCNc1ccccc1` here?
Its outcome is “inactive”.

Which outcome does the source give for `Oc1ccc2c(c1)-c1ccccc1C2` here?
The outcome was “inactive”.

For `CCCCCCCCCCCCc1ccccc1`, which outcome is on record?
Its outcome is “inactive”.

Which outcome does the source give for `CCOCCOCCOCCO` here?
Its outcome is “inactive”.

With `CC(O)CN(CCN(CC(C)O)CC(C)O)CC(C)O` (stereo not given) as the compound, how does the outcome read?
The outcome was “inactive”.

For `CC(=O)OC[C@H]1O[C@@](COC(C)=O)(O[C@H]2O[C@H](COC(C)=O)[C@@H](OC(C)=O)[C@H](OC(C)=O)[C@H]2OC(C)=O)[C@@H](OC(C)=O)[C@@H]1OC(C)=O`, which outcome is on record?
The outcome was “inactive”.

For `COc1ccc2sc(C(=O)Nc3nnn[nH]3)c(OC(C)C)c2c1`, which outcome is on record?
Its outcome is “inactive”.

For `O=c1[nH]c2ccc(S(=O)CCN3CCC(Cc4ccc(F)cc4)CC3)cc2o1` (stereo not given), which outcome is on record?
The outcome was “inactive”.

Which outcome does the source give for `COCCOc1cc2cc(C(=O)NC3CCN(C(C)C)CC3)n(CC(=O)Nc3ccc(Cl)cn3)c2cn1` here?
Its outcome is “inactive”.

Which outcome does the source give for `Cc1c(-c2cccnc2)c2ccccc2n1CCCCC(=O)O` here?
Its outcome is “inactive”.

Which outcome does the source give for `CCN(C(=O)c1cc(C)cc(OC[C@H](C)Nc2ccncc2)c1)C(C)C` here?
Its outcome is “inactive”.

Which outcome does the source give for `CC(C)CCCCCCCOC(=O)CCCCC(=O)OCCCCCCCC(C)C` here?
The outcome was “inactive”.

Which AC50 does the source give for `O=c1n(CC2CO2)c(=O)n(CC2CO2)c(=O)n1CC1CO1` (stereo not given) here?
The AC50 was 31.6 µM (active).

For `CC[C@H](C)C(=O)O[C@H]1C[C@@H](C)C=C2C=C[C@H](C)[C@H](CC[C@@H]3C[C@@H](O)CC(=O)O3)[C@H]21`, which outcome is on record?
Its outcome is “inactive”.

For `Fc1ccccc1[C@@H](F)COC1CCC(Nc2ncnc3[nH]ncc23)CC1` (stereo not given in full), which outcome is on record?
Its outcome is “inactive”.

For `Nc1ccc(Nc2ccccc2)cc1`, which outcome is on record?
The outcome was “inactive”.

With `On1ccccc1=S` as the compound, how does the outcome read?
The outcome was “inactive”.

With `O=C(O)c1cc(N=Nc2ccc(S(=O)(=O)Nc3ccccn3)cc2)ccc1O` as the compound, how does the outcome read?
The outcome was “inactive”.

With `Cc1[nH]cnc1C[C@H]1CCc2c(C)c3ccccc3n2C1=O` as the compound, how does the AC50 read?
Its AC50 is 100 µM (active).

Which outcome does the source give for `O=C(CCCCCCCCc1cccnc1)N1CCC(C=C(c2ccccc2)c2ccccc2)CC1` here?
Its outcome is “inactive”.

With `CC(=O)c1ccc2c(c1)[C@H](NC(=O)c1ccc(F)cc1)[C@@H](O)C(C)(C)O2` as the compound, how does the outcome read?
Its outcome is “inactive”.

Which outcome does the source give for `CC(C)=CCC/C(C)=C\CO` here?
The outcome was “inactive”.

Which outcome does the source give for `O=C1OC(=O)C2C3C=CC(C3)C12` (stereo not given) here?
Its outcome is “inactive”.

Reference: PubChem BioAssay (EPA / NIEHS)
